In PubChem BioAssay (Tox21):
Records with an inconclusive call do not appear. Entries that show only a call come without a potency. Unmarked numbers belong to inactive results. Calls of active or inactive are those of the source. The call rests on the fitted dose curve; in most records, active means well fitted cell-killing curve with a large enough effect in the repeat runs; inconclusive means weak or mixed curves, or effect the other way; inactive means flat fitted curve, though single readings scatter.

How the values were obtained:
[1] = cAMP Responsive Elements (CRE) small molecule antagonists, cell-based qHTS assay: qHTS cell viability counter screen (AID 2060913); conditions: CRE-bla HEK293T viability, CellTiter-Glo luminescence, 5 h; series mostly up to 92.4 µM; further: nearly all actives have a fitted effect of over 40% in size
Outline: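 HEK293T CRE-bla, 2,000 cells/well, 18 h preincubation; cpd in DMSO + NKH477 0.25 uM final, 3 h 37 C/5% CO2; LiveBLAzer 2 h RT, then CellTiter-Glo 30 min RT, luminescence.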

[2] = cAMP Responsive Elements (CRE) small molecule agonists, cell-based qHTS assay: qHTS cell viability counter screen (AID 2060914); conditions: CRE-bla HEK293T viability, CellTiter-Glo luminescence, 5 h; series mostly up to 92.4 µM;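 further: viability read after 3 h of compound exposure; nearly all actives have a fitted effect of over 50% in size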
Outline: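 Cytotoxicity counter screen multiplexed with the CRE-bla reporter assay in HEK 293T cells: 3 h compound exposure at 37 °C, followed by CellTiter-Glo luminescence measured in the same wells.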
Potency means the concentration at half of the fitted maximal effect.

Row | SMILES | Potency [1] | Potency [2] | viability change, negative = cytotoxic [1] | activity change, negative = cytotoxicity [2]
1 | O=C(O)c1cc(-c2ccc(F)cc2F)ccc1O | inactive | inactive | – | –
2 | CC(=O)Oc1cccc2c1C(=O)c1c(OC(C)=O)cc(C(=O)O)cc1C2=O | inactive | inactive | – | –
3 | O=C=Nc1ccc(Cl)c(Cl)c1 | inactive | inactive | – | –
4 | CCOC(=O)CC(=O)c1ccccc1 | inactive | inactive | – | –
5 | OCCc1ccccc1 | inactive | inactive | – | –
6 | CCC(=O)Nc1ccc(O)cc1 | inactive | inactive | – | –
7 | CCCCCCCCCCCCCCCCOS(=O)(=O)O | inactive | inactive | – | –
8 | COC(=O)[C@@H]1CC2=CC(=O)CC[C@]2(C)[C@@]23O[C@@H]2C[C@@]2(C)[C@@H](CC[C@@]24CCC(=O)O4)[C@H]13 | inactive | inactive | – | –
9 | CCc1ccccc1O | inactive | inactive | – | –
10 | C1CCCCC1 | inactive | inactive | – | –
11 | Brc1c2ccccc2c(Br)c2ccccc12 | – | – | -0.61% [at 8.39 µM] | -1.97% [at 8.39 µM]
12 | CC1=C(C=O)C(C)(C)CC=C1 | inactive | inactive | – | –
13 | C=C(C)C(=O)OCCC(F)(F)C(F)(F)C(F)(F)C(F)(F)C(F)(F)C(F)(F)F | inactive | inactive | – | –
14 | OC[C@@H](O)[C@H](O)[C@H](O)[C@@H](O)CO | inactive | inactive | – | –
15 | CC(C)(C)C1(CCc2ccc(Cl)cc2)CO1 (stereo not drawn) | inactive | inactive | – | –
16 | OC[C@@H](O)[C@@H](O)[C@H](O)[C@@H](O)CO | inactive | inactive | – | –
17 | CC(=O)N1C[C@H](O)C[C@H]1C(=O)O | inactive | inactive | – | –
18 | C[C@H](NC(CCc1ccccc1)C(=O)O)C(=O)N1CCC[C@H]1C(=O)O (stereo partly drawn) | inactive | inactive | – | –
19 | CCCCOc1cc(C(=O)NCCN(CC)CC)c2ccccc2n1 | inactive | inactive | – | –
20 | CN1C(=O)CC(c2ccccc2)C1=O (stereo not drawn) | inactive | inactive | – | –
21 | CCCCOCCOCCOC(=O)CCCCC(=O)OCCOCCOCCCC | inactive | inactive | – | –
22 | CCC(=O)CC(C)CC (stereo not drawn) | – | – | -1.01% [at 0.349 µM] | 6.36% [at 0.349 µM]
23 | COCCCOc1cc(C[C@@H](C[C@H](N)[C@@H](O)C[C@H](C(=O)NCC(C)(C)C(N)=O)C(C)C)C(C)C)ccc1OC | inactive | inactive | – | –

Row | SMILES | Potency [1] | Potency [2] | viability change, negative = cytotoxic [1] | activity change, negative = cytotoxicity [2]
24 | CCCC1CCCC(=O)O1 (stereo not drawn) | inactive | inactive | – | –
25 | CCC(=O)C(=O)CC | inactive | inactive | – | –
26 | CCC1(C)C(=O)N(Cl)C(=O)N1Cl (stereo not drawn) | inactive | inactive | – | –
27 | O=C(O)CCSCCC(=O)O | inactive | inactive | – | –
28 | O=C(O)COCC(=O)O | inactive | inactive | – | –
29 | CC(=O)Nc1ccc(C(=O)O)cc1 | inactive | inactive | – | –
30 | O=C1CCCCCO1 | inactive | inactive | – | –
31 | CCCO | inactive | inactive | – | –
32 | COCCOCCOCCOCCO | inactive | inactive | – | –
33 | CCN(CC)C(=O)Nc1ccc(OCC(O)CNC(C)(C)C)c(C(C)=O)c1 (stereo not drawn) | inactive | inactive | – | –
34 | O=C(OC(=O)c1ccccc1)c1ccccc1 | inactive | inactive | – | –
35 | CC(C)N1C(=O)c2ccccc2C1=O | inactive | inactive | – | –
36 | CC(=O)c1ccc(S(=O)(=O)NC(=O)NC2CCCCC2)cc1 | inactive | inactive | – | –
37 | O=C(O)c1cc(Br)c(O)c(Br)c1 | inactive | inactive | – | –
38 | CN=C(NC#N)Nc1ccc(C2=NNC(=O)CC2C)cc1 (stereo not drawn) | inactive | inactive | – | –
39 | CCOC(=O)c1c(N)sc2c1CCN(Cc1ccccc1)C2 | inactive | inactive | – | –
40 | COc1ccc2c(c1)CCCC2=O | inactive | inactive | – | –
41 | Cc1ccc(C=O)cc1 | inactive | inactive | – | –
42 | CC[C@H]1OC(=O)[C@H](C)[C@@H](O[C@H]2C[C@@](C)(OC)[C@@H](O)[C@H](C)O2)[C@H](C)[C@@H](O[C@@H]2O[C@H](C)C[C@H](N(C)C)[C@H]2O)[C@](C)(O)C[C@@H](C)CN(C)[C@H](C)[C@@H](O)[C@]1(C)O | inactive | inactive | – | –
43 | O=C[C@@H](O)[C@H](O)[C@H](O)CO | inactive | inactive | – | –
44 | NNC(=O)c1cccc(C(=O)NN)c1 | inactive | inactive | – | –
45 | CCCCCCCCCCCCCCC1CO1 (stereo not drawn) | inactive | inactive | – | –
46 | C[C@H]1C[C@H]2[C@@H]3CCC4=CC(=O)C=C[C@]4(C)[C@H]3C(=O)C[C@]2(C)[C@@]1(O)C(=O)CO | inactive | inactive | – | –

Row | SMILES | Potency [1] | Potency [2] | viability change, negative = cytotoxic [1] | activity change, negative = cytotoxicity [2]
47 | NC1(c2ccc(-c3nc4ccn5c(=O)[nH]nc5c4cc3-c3ccccc3)cc2)CCC1 | inactive | inactive | – | –
48 | Cc1ccc2ccccc2n1 | inactive | inactive | – | –
49 | CC(=O)N[C@@H](Cc1ccc(O)cc1)C(=O)O | inactive | inactive | – | –
50 | CCCc1ccc(O)c(OC)c1 | inactive | inactive | – | –
51 | C/C=C/c1ccc(OC)cc1 | inactive | inactive | – | –
52 | CCOc1ccc2nc(S(N)(=O)=O)sc2c1 | inactive | inactive | – | –
53 | CCCOc1ccccc1-c1nc2n[nH]nc2c(=O)[nH]1 | inactive | inactive | – | –
54 | CC(CO)Oc1ccccc1 (stereo not drawn) | inactive | inactive | – | –
55 | Cc1cc(N)n(-c2ccccc2)n1 | inactive | inactive | – | –
56 | O=c1cc[nH]c(=S)[nH]1 | inactive | inactive | – | –
57 | CCCCCCC(C)(C)C(=O)O | inactive | inactive | – | –
58 | NC(=O)Cn1c(=O)cc(CCN2CCN(c3nccc4sccc34)CC2)c2ccc(F)cc21 | inactive | inactive | – | –
59 | Nc1nc(N)nc(-c2ccccc2)n1 | inactive | inactive | – | –
60 | Cc1ccc(O)c([C@H](CCN(C(C)C)C(C)C)c2ccccc2)c1 | inactive | inactive | – | –
61 | CN(c1nccc(=O)[nH]1)C1CCN(c2nc3ccccc3n2Cc2ccc(F)cc2)CC1 | inactive | inactive | – | –
62 | Cc1c(C)c2c(c(C)c1OC(=O)c1cccnc1)CC[C@@](C)(CCC[C@H](C)CCC[C@H](C)CCCC(C)C)O2 | inactive | inactive | – | –
63 | O=C1Nc2ccc([N+](=O)[O-])cc2C1=O | inactive | inactive | – | –
64 | O=P(O)(O)OP(=O)(O)O | inactive | inactive | – | –
65 | NCCCOCCOCCOCCCN | inactive | inactive | – | –
66 | NC(=O)N1c2ccccc2C=Cc2ccccc21 | inactive | inactive | – | –
67 | Cc1ccc(C=O)s1 | inactive | inactive | – | –
68 | O=C(Nc1ccc2c(O)c(N=Nc3ccc(N=Nc4ccc(S(=O)(=O)O)cc4)cc3)c(S(=O)(=O)O)cc2c1)c1ccccc1 | inactive | inactive | – | –
69 | C=CCCCCCCCCCCCCCCCC | – | – | -4.37% [at 8.39 µM] | -18.5% [at 8.39 µM]

Row | SMILES | Potency [1] | Potency [2] | viability change, negative = cytotoxic [1] | activity change, negative = cytotoxicity [2]
70 | COc1ccccc1N1CCN(CC(O)COc2cc(OC)c(OC)c(OC)c2)CC1 (stereo not drawn) | inactive | inactive | – | –
71 | O=[N+]([O-])c1cc([N+](=O)[O-])c2ccc(S(=O)(=O)O)cc2c1O | inactive | inactive | – | –
72 | Cc1cc(NS(=O)(=O)c2ccc(N)cc2)nc(C)n1 | inactive | inactive | – | –
73 | O=C(c1ccccc1)C1(O)CCCCC1 | inactive | inactive | – | –
74 | CCCCC(CC)CNCC(CC)CCCC (stereo not drawn) | inactive | inactive | – | –
75 | c1ccc2[nH]c(-c3cscn3)nc2c1 | inactive | inactive | – | –
76 | COc1ccc(C)cc1N | inactive | inactive | – | –
77 | CC(=O)c1ccc(C)cc1 | inactive | inactive | – | –
78 | O=C(NCC(O)CO)c1c(I)c(C(=O)NCC(O)CO)c(I)c(N(CCO)C(=O)CO)c1I (stereo not drawn) | inactive | inactive | – | –
79 | NS(=O)(=O)c1cc(-c2nn[nH]n2)c(NCc2cccs2)cc1Cl | inactive | inactive | – | –
80 | COS(=O)(=O)C(F)(F)F | inactive | inactive | – | –
81 | CCCCCCCCNC | inactive | inactive | – | –
82 | O=[N+]([O-])c1cc(Cl)c(Cl)c(Cl)c1Cl | inactive | inactive | – | –
83 | NCCN1CCNC1=O | inactive | inactive | – | –
84 | CCCCCCCCCCC(=O)O | inactive | inactive | – | –
85 | ON=C1CCCC1 | inactive | inactive | – | –
86 | NC(=O)Nc1ccc(Cl)cc1 | inactive | inactive | – | –
87 | COC(=O)c1ccc(C=O)cc1 | inactive | inactive | – | –
88 | O=C(O)Cc1cc(I)c(Oc2ccc(O)c(I)c2)c(I)c1 | inactive | inactive | – | –
89 | BrC(Br)C(Br)Br | inactive | inactive | – | –
90 | CCNC(=S)NCC | inactive | inactive | – | –
91 | FC(F)(F)c1ccccc1-n1ccnc1 | inactive | inactive | – | –
92 | NCCCCCCNCCCCCCN | inactive | inactive | – | –

Row | SMILES | Potency [1] | Potency [2] | viability change, negative = cytotoxic [1] | activity change, negative = cytotoxicity [2]
93 | O=C(O)COCCN1CCN(C(c2ccccc2)c2ccc(Cl)cc2)CC1 (stereo not drawn) | inactive | inactive | – | –
94 | C=C(C)[C@H]1CC=C(C)C(=O)C1 | inactive | inactive | – | –
95 | CC(=O)CC(c1ccc([N+](=O)[O-])cc1)c1c(O)c2ccccc2oc1=O (stereo not drawn) | inactive | inactive | – | –
96 | C/C(=N/NC(=O)c1ccncc1)C(=O)O | inactive | inactive | – | –
97 | O=S(=O)(Oc1ccc(Cl)cc1Cl)c1ccccc1 | inactive | inactive | – | –
98 | Oc1ccc(O)c2c(O)cccc12 | inactive | inactive | – | –
99 | BrC1CCC(Br)C(Br)CCC(Br)C(Br)CCC1Br (stereo not drawn) | inactive | inactive | – | –
100 | COc1cc(O)cc(O)c1 | inactive | inactive | – | –
101 | C=CCCCCCCCCCCCCCC | – | – | -1.45% [at 18.9 µM] | -8.5% [at 18.9 µM]
102 | CCOCCOCCOCCO | inactive | inactive | – | –
103 | CN(C)CCCCCCN(C)C | inactive | inactive | – | –
104 | CCOC(=O)CC(C)O (stereo not drawn) | inactive | inactive | – | –
105 | Clc1ccc2n[nH]nc2c1 | inactive | inactive | – | –
106 | O=c1oc(=O)c2cc3c(=O)oc(=O)c3cc12 | inactive | inactive | – | –
107 | C[C@]12CC[C@@H]3c4ccc(O)cc4CC[C@H]3[C@@H]1C[C@@H](O)[C@@H]2O | inactive | inactive | – | –
108 | C1=C\CC/C=C\CC/C=C\CC/1 | inactive | inactive | – | –
109 | COC(=O)C1=C(C)NC(C)=C(C(=O)OCCN2CCN(C(c3ccccc3)c3ccccc3)CC2)C1c1cccc([N+](=O)[O-])c1 (stereo not drawn) | inactive | inactive | – | –
110 | [Cl][Bi]([Cl])([c]1ccccc1)([c]1ccccc1)[c]1ccccc1 | 30.5 µM (active) | 43 µM (active) | – | –
111 | OCCN(CCO)CCN(CCO)CCO | inactive | inactive | – | –
112 | C=CC(C)(CCC=C(C)C)OC(=O)c1ccccc1 (stereo not drawn) | inactive | inactive | – | –
113 | O=C(/C=C/c1ccc([N+](=O)[O-])cc1)c1ccccc1 | inactive | inactive | – | –
114 | CSc1cnccn1 | inactive | inactive | – | –
